Test results published in PubChem BioAssay (NCI).
Compounds without any hit were thinned out: in the full panel of roughly 83,000, 20% have a hit.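 Note: values are percent growth. 100 is the growth of untreated cells, values between 100 and 0 indicate rising inhibition; between -100 and 0 indicates cell death.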 Values without a mark were called inactive. The source made the active and inactive calls. The calls were made as follows: active = growth percent below 10; inactive = the rest.

The compounds below were run on A498 renal (assay: NCI-60 one-dose screen, 48 h (100 = growth as untreated, 0 = no growth, -100 = all killed)). Conditions: 10 µM unless noted.

Structure (SMILES)	growth
O=S(=O)(NCCCNc1nccc(-n2ccc3cccnc32)n1)c1cccc(C(F)(F)F)c1	112%
CC(C)(C)n1cc(-c2ccnc(NCCNS(=O)(=O)c3ccc(F)cc3)c2)c(-c2cccc(O)c2)n1	56.7%
Cc1ccc(-c2cc3nc(C(Cl)Cl)nc(-c4ccccc4C)n3n2)cc1	74.4%
O=C(NNC(=O)N1c2ccccc2C=Cc2ccccc21)c1ccc2ccccc2c1	94.1%
CN(C[C@H]1Cc2c(cccc2N2CCN(Cc3ccccn3)CC2)CN1)[C@H]1CCCc2cccnc21	65.9%
CCCCCCCCC(C)OC(=O)c1nn(C(C)=O)c2ccccc12 (stereo not drawn)	109%
OC(c1cc2cc(Br)ccc2c2cc(Br)ccc12)C1CCCCN1 (stereo not drawn)	24%
O=C(NS(=O)(=O)c1ccc2ccccc2c1)n1cc(-c2ccncc2)c(-c2ccc(Cl)c(O)c2)n1	87.7%
Cc1cc(N)n(S(=O)(=O)c2oc(-c3ccccc3)nc2C#N)n1	128%
O=[N+]([O-])c1ccc(C(c2ccccc2)c2ccccc2)cc1	91.3%
CN(C)c1oc(C2OC2c2ccccc2)nc1C#N (stereo not drawn)	123%
Cc1ccc(S(=O)(=O)NC(=O)n2cc(-c3ccncc3)c(-c3ccc(Cl)c(O)c3)n2)cc1	105%
CN(CCCCN(C[C@H]1Cc2ncccc2CN1)[C@H]1CCCc2cccnc21)C1CCC(F)(F)CC1	99.4%
Cc1cc(C2(c3cc(C)c(O)cc3C)OS(=O)(=O)c3ccccc32)c(C)cc1O	93.9%
CC1CN(c2oc(-c3ccccc3)nc2C#N)CC(C)O1 (stereo not drawn)	93.8%
NC(=O)CCCN1C/C(=C\c2ccccc2)C(=O)c2ccccc21	107%
Cc1ccc(S(=O)(=O)NCCCNc2cc(-c3cn(C(C)(C)C)nc3-c3cccc(O)c3)ccn2)cc1	85.1%
Cc1nc2ncccc2nc1Nc1ccc(S(=O)(=O)Nc2ccccn2)cc1	104%
COc1ccc(NC(=O)c2c(Nc3ccc(OC)cc3OC)n[nH]c2N)c(OC)c1	114%
CCOC(=O)c1cn2c3c(cc(C)cc3c1=O)C(=O)/C(=C/c1ccccc1)C2	86.9%

Structure (SMILES)	growth
N=c1ccc2nc3ccc(N)cc3sc-2c1	70.6%
CC12CCC3C4(C)COC(c5ccccc5Cl)OC4CCC3(C)C1CC(C1=CCOC1=O)O2 (stereo not drawn)	50.8%
C=C1CCC2C(C)(CO)C(O)CCC2(C)C1CC(NCc1ccccc1)C1=CCOC1=O (stereo not drawn)	106%
c1cc(C2=N[C@@H]3c4ccccc4C[C@@H]3O2)nc(C2=N[C@@H]3c4ccccc4C[C@@H]3O2)c1	102%
COC1=C(OC)C(=O)C(CCCCCCCCCC[P+](c2ccccc2)(c2ccccc2)c2ccccc2)=C(C)C1=O	-44.1% (active)
COc1ccc(-c2cc(-c3ccccc3)nc(SCCCC(=O)NO)n2)cc1OC	-24.9% (active)
N=C(N)c1ccc(-c2cc(Cl)cc(Cl)c2)cn1	73.1%
Nc1cccc(-c2nc3sccn3c2-c2ccnc(NCCNS(=O)(=O)c3ccc(C(F)(F)F)cc3)n2)c1	34.1%
C=C1CCC2C(C)(CO)C(O)CCC2(C)C1C/C=C1/C(=O)OCC1O/C=C/c1ccccc1 (stereo not drawn)	86.4%
CCN(CC)CCC(CNc1ccnc2cc(Cl)ccc12)c1ccccc1 (stereo not drawn)	42.3%
COc1ccc(-c2ccc(-c3ccc(C(=N)N)cn3)s2)cc1OC	78.5%
Cn1cnc2c(N3CCN(C(=O)OCc4ccc5c(Cl)cc(Cl)c(O)c5n4)CC3)nc(Cl)nc21	62.7%
C=C1CCC2C(C)(CO)C(O)CCC2(C)C1C/C=C1/C(=O)OCC1Oc1ccccc1C (stereo not drawn)	108%
COc1ccc(S(=O)(=O)NCCCNc2nccc(-n3ccc4cccnc43)n2)cc1	87.5%
CCN(CC)CCC(CNc1ccnc2cc(Cl)ccc12)c1ccc(Cl)cc1 (stereo not drawn)	0.939% (active)
N=C(N)c1ccc(-c2ccc(-c3ccc(-c4cccs4)s3)s2)cc1	20.6%
COc1ccc(Nc2nn3c(C)cc(C)nc3c2C(=O)Nc2ccc(C)cc2)c(OC)c1	117%
CCCCCCN1CSC(=S)N(CCCCCC)C1	94.2%
O=C(NS(=O)(=O)c1ccccc1)n1cc(-c2ccncc2)c(-c2ccc(Cl)c(O)c2)n1	106%

These compounds were tested on CCRF-CEM leukemia in the same assay as above. Conditions: 10 µM unless noted.

Structure (SMILES)	growth
O=S(=O)(NCCCNc1nccc(-n2ccc3cccnc32)n1)c1cccc(C(F)(F)F)c1	102%
CC(C)(C)n1cc(-c2ccnc(NCCNS(=O)(=O)c3ccc(F)cc3)c2)c(-c2cccc(O)c2)n1	46.4%
Cc1ccc(-c2cc3nc(C(Cl)Cl)nc(-c4ccccc4C)n3n2)cc1	96.1%
O=C(NNC(=O)N1c2ccccc2C=Cc2ccccc21)c1ccc2ccccc2c1	95%
CN(C[C@H]1Cc2c(cccc2N2CCN(Cc3ccccn3)CC2)CN1)[C@H]1CCCc2cccnc21	41.2%
CCCCCCCCC(C)OC(=O)c1nn(C(C)=O)c2ccccc12 (stereo not drawn)	100%
OC(c1cc2cc(Br)ccc2c2cc(Br)ccc12)C1CCCCN1 (stereo not drawn)	-57.4% (active)
O=C(NS(=O)(=O)c1ccc2ccccc2c1)n1cc(-c2ccncc2)c(-c2ccc(Cl)c(O)c2)n1	74.1%
Cc1cc(N)n(S(=O)(=O)c2oc(-c3ccccc3)nc2C#N)n1	7.83% (active)
O=[N+]([O-])c1ccc(C(c2ccccc2)c2ccccc2)cc1	97.8%
CN(C)c1oc(C2OC2c2ccccc2)nc1C#N (stereo not drawn)	86.1%
Cc1ccc(S(=O)(=O)NC(=O)n2cc(-c3ccncc3)c(-c3ccc(Cl)c(O)c3)n2)cc1	93.9%
CN(CCCCN(C[C@H]1Cc2ncccc2CN1)[C@H]1CCCc2cccnc21)C1CCC(F)(F)CC1	88.3%
Cc1cc(C2(c3cc(C)c(O)cc3C)OS(=O)(=O)c3ccccc32)c(C)cc1O	93.7%
CC1CN(c2oc(-c3ccccc3)nc2C#N)CC(C)O1 (stereo not drawn)	104%
NC(=O)CCCN1C/C(=C\c2ccccc2)C(=O)c2ccccc21	110%
Cc1ccc(S(=O)(=O)NCCCNc2cc(-c3cn(C(C)(C)C)nc3-c3cccc(O)c3)ccn2)cc1	52.4%
Cc1nc2ncccc2nc1Nc1ccc(S(=O)(=O)Nc2ccccn2)cc1	107%
COc1ccc(NC(=O)c2c(Nc3ccc(OC)cc3OC)n[nH]c2N)c(OC)c1	110%
CCOC(=O)c1cn2c3c(cc(C)cc3c1=O)C(=O)/C(=C/c1ccccc1)C2	93.5%

Structure (SMILES)	growth
N=c1ccc2nc3ccc(N)cc3sc-2c1	21.3%
CC12CCC3C4(C)COC(c5ccccc5Cl)OC4CCC3(C)C1CC(C1=CCOC1=O)O2 (stereo not drawn)	66.8%
C=C1CCC2C(C)(CO)C(O)CCC2(C)C1CC(NCc1ccccc1)C1=CCOC1=O (stereo not drawn)	105%
c1cc(C2=N[C@@H]3c4ccccc4C[C@@H]3O2)nc(C2=N[C@@H]3c4ccccc4C[C@@H]3O2)c1	102%
COC1=C(OC)C(=O)C(CCCCCCCCCC[P+](c2ccccc2)(c2ccccc2)c2ccccc2)=C(C)C1=O	-6.4% (active)
COc1ccc(-c2cc(-c3ccccc3)nc(SCCCC(=O)NO)n2)cc1OC	6.42% (active)
N=C(N)c1ccc(-c2cc(Cl)cc(Cl)c2)cn1	8.61% (active)
Nc1cccc(-c2nc3sccn3c2-c2ccnc(NCCNS(=O)(=O)c3ccc(C(F)(F)F)cc3)n2)c1	41.8%
C=C1CCC2C(C)(CO)C(O)CCC2(C)C1C/C=C1/C(=O)OCC1O/C=C/c1ccccc1 (stereo not drawn)	10.7%
CCN(CC)CCC(CNc1ccnc2cc(Cl)ccc12)c1ccccc1 (stereo not drawn)	58.6%
COc1ccc(-c2ccc(-c3ccc(C(=N)N)cn3)s2)cc1OC	97.6%
Cn1cnc2c(N3CCN(C(=O)OCc4ccc5c(Cl)cc(Cl)c(O)c5n4)CC3)nc(Cl)nc21	37.6%
C=C1CCC2C(C)(CO)C(O)CCC2(C)C1C/C=C1/C(=O)OCC1Oc1ccccc1C (stereo not drawn)	20.3%
COc1ccc(S(=O)(=O)NCCCNc2nccc(-n3ccc4cccnc43)n2)cc1	90%
CCN(CC)CCC(CNc1ccnc2cc(Cl)ccc12)c1ccc(Cl)cc1 (stereo not drawn)	3.11% (active)
N=C(N)c1ccc(-c2ccc(-c3ccc(-c4cccs4)s3)s2)cc1	-47.8% (active)
COc1ccc(Nc2nn3c(C)cc(C)nc3c2C(=O)Nc2ccc(C)cc2)c(OC)c1	106%
CCCCCCN1CSC(=S)N(CCCCCC)C1	88.2%
O=C(NS(=O)(=O)c1ccccc1)n1cc(-c2ccncc2)c(-c2ccc(Cl)c(O)c2)n1	89.8%
